Active and inactive are the calls of the source. The rule behind the calls is not given here.
test: P. aeruginosa biofilm formation inhibitors, primary screen, strain PAO1, LB-PBS medium, absorbance 600 nm (AID 1176); note: test concentration not given here; conditions: P. aeruginosa PAO1 growth/biofilm, A600, 12 h; higher = more signal

z-score, inactive:
COc1ccc(COC(=O)NN=C2C[C@@H](O)[C@@H](O)[C@@H]3[C@@H]4C(=O)N(Cc5ccccc5)C(=O)[C@@H]4CC[C@@H]23)cc1 0.0335, O=C1C=C[C@@H](O)[C@@H]2[C@@H]3C(=O)N(Cc4ccccc4)C(=O)[C@@H]3CC[C@@H]12 0.647, CCCC[C@H]1CN2[C@@H](CC[C@@H](C)[C@@H]2c2ccc(Br)cc2)C(=O)O1 -0.515, COc1ccc(O[C@H]2C=C[C@@H](C#Cc3ccccc3)O[C@@H]2CO)cc1 0.0372, O=C(NCCC[N+]1=CC=NC1c1ccccc1)N1CCCc2nc(-c3ccc(Br)cc3)ccc21 (stereo unspecified) 0.508, C[C@H]1CC[C@@H](C(=O)O)N[C@@H]1c1ccc(C#Cc2ccccc2)cc1 -0.446, CC(C)CN1CCc2nc(-c3ccccc3)c3c(c2C1)CO[C@@H](C)C3 -0.588, COc1ccc(COC(=O)NN=C2C[C@@H](O)[C@@H](O)[C@@H]3[C@@H]4C(=O)N(Cc5ccc6c(c5)OCO6)C(=O)[C@@H]4CC[C@H]23)cc1 -0.273, COC(=O)C(C(=O)OC)C1CCCC(=O)C1 (stereo unspecified) -0.482, CC(C)[C@@H](OCc1ccccc1)[C@H](C)C=NOC[C@@H](O)[C@H]1O[C@@H]2OC(C)(C)O[C@@H]2[C@H]1O 0.241, CCc1cc2c(nc1CC)CCN(CCC(C)=NO[C@@H]1O[C@H](COC(C)=O)[C@@H](OC(C)=O)[C@H](OC(C)=O)[C@H]1OC(C)=O)C2 -0.585

Source: PubChem BioAssay
